# Source: PubChem BioAssay (NCATS)
# Where “and” joins values, the source holds several entries; their conditions need not be identical. Equal entries are not always repeated. Inconclusive results are not listed. Calls of active or inactive are those of the source. Unless noted, calls follow the shape of the dose curve; as a rule, active = well fitted curve in the direction sought with a large enough effect; inconclusive = small, poorly fitted or top-dose-only effect, or another doubt; inactive = no such curve, though single readings can be large; an effect the other way counts as inactive or inconclusive.
# What was measured:
# [1] = target: Hexokinase-4 (Homo sapiens) + Glucokinase regulatory protein (Homo sapiens) (UniProt P35557+Q14397); experiment: qHTS assay for inhibitors of recombinant human GCK-GKRP interaction: HTRF assay (AID 743207);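 also: 0% = DMSO with GCK present and -100% = DMSO wells lacking GCK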
# Method in brief: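 Titration screening format: recombinant GST-GCK and FLAG-GKRP at 5 nM, S6P at 2 uM, labelled anti-tag antibodies, 60 min at RT, dual-wavelength HTRF readout.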
# [2] = qHTS Assay for Identifying Gametocytocidal Compounds (AID 743244); also: potency is read from the fitted curve at half-maximal effect;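 as to max response: % is scaled to controls: 0 for no effect and ±100 for the full control effect; actives lower the fluorescent signal which means gametocytes are killed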; conditions: P. falciparum 3D7 stage III-V gametocytes, alamarBlue, 72 h; max response: stronger effect = lower value
# Method in brief: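 Viability read-out was resazurin reduction (alamarBlue, 24 h) measured at Ex 525/Em 598 nm. Beforehand, late-stage (III-V) 3D7 P. falciparum gametocytes at 20,000 cells/well were incubated with compound 72 h at 37C under 5% CO2.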
# [3] = qHTS assay for cell viability of HEK293 cells (AID 743288); conditions: ATP luminescence (CellTiter-Glo), 18 h; max response: stronger effect = lower value; also: % is scaled to controls: 0 for no effect and ±100 for the full control effect; nearly all actives have a fitted effect of over 50% in size
# Method in brief: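 HEK293, 18 h, 37 C, ATP luminescence. Cells at 2,000/well were allowed at least 5 h to settle before dosing; CellTiter-Glo developed 30 min at RT.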
# [4] = qHTS assay for cell viability of the p53RE-bla HCT-116 cell line (AID 743292); also: % is scaled to controls: 0 for no effect and ±100 for the full control effect; nearly all actives have a fitted effect of over 55% in size
# Method in brief: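 CellSensor p53RE-bla HCT-116 cells, 4,000/well, preincubated 5 h at 37 C, then exposed to compounds in DMSO for 16 h at 37 C. Viability read as CellTiter-Glo luminescence (intracellular ATP) after 30 min at room temperature.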
# [5] = qHTS profiling of the MIPE4 collection as inhibitors of Plasmodium falciparum (3D7) proliferation (AID 743344; call rule not given here;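 also: scaled between DMSO vehicle wells and 0.29 µM artemisinin as full inhibition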); conditions: P. falciparum 3D7 in erythrocytes, SYBR Green DNA fluorescence, 72 h; at 28.5 µM (top of the series) unless noted
# Method in brief: (§1)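 Parasite DNA was quantified by SYBR Green I fluorescence (ex 485, em 535 nm) after overnight lysis in saponin/Triton buffer at room temperature. Cultures at 0.3% parasitemia and 2.5% hematocrit were first exposed to compound for 72 h at 37 C; signals were normalised to artemisinin (0.29 uM) and vehicle wells.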
# [6] = qHTS profiling of the MIPE4 collection as inhibitors of Plasmodium falciparum (DD2) proliferation (AID 743345; call rule not given here); conditions: P. falciparum Dd2 in erythrocytes, SYBR Green DNA, 72 h; at 28.5 µM (top of the series) unless noted
# Method in brief: as §1
# [7] = qHTS profiling of the MIPE4 collection as inhibitors of Plasmodium falciparum (DD2) proliferation (Rep 2) (AID 743346; call rule not given here); conditions: P. falciparum Dd2 in erythrocytes, SYBR Green DNA, 72 h; at 28.5 µM (top of the series) unless noted
# Method in brief: as §1
# [8] = qHTS profiling for inhibitors of Plasmodium falciparum (3D7) proliferation (AID 743322; call rule not given here;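 also: infected erythrocytes exposed to compound for 72 h before lysis; 100% = DMSO vehicle wells and 0% = 0.29 µM artemisinin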); conditions: P. falciparum 3D7 proliferation; at 28.7 µM (top of the series) unless noted
# Method in brief: as §1
# [9] = qHTS profiling for inhibitors of Plasmodium falciparum (DD2) proliferation (AID 743323; call rule not given here); conditions: lower = more inhibition; at 28.7 µM (top of the series) unless noted
# Method in brief: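 1536-well qHTS; infected RBCs 0.3% parasitemia/2.5% Hct final; cpd 72 h 37 C 5% CO2; lysis buffer + SYBR Green I, o/n RT dark; FI 485/535; norm. to 0.29 uM artemisinin and DMSO, plate-stack corrected.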
# [10] = qHTS profiling for inhibitors of Plasmodium falciparum (HB3) proliferation (AID 743324); conditions: Plasmodium falciparum HB3 blood-stage proliferation; at 28.7 µM (top of the series) unless noted;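 also: 100% = DMSO vehicle wells and 0% = artemisinin-treated control wells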
# Method in brief: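 SYBR Green fluorescence (485 ex/535 em) of lysed cultures, incubated overnight at room temperature in the dark, quantifies parasite DNA. Infected erythrocytes at 0.3% parasitemia and 2.5% hematocrit were exposed 72 h; values normalized to DMSO and 0.29 uM artemisinin controls.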
# Hexokinase-4 (Homo sapiens) + Glucokinase regulatory protein (Homo sapiens), sequence (P35557 whole entry, looked up): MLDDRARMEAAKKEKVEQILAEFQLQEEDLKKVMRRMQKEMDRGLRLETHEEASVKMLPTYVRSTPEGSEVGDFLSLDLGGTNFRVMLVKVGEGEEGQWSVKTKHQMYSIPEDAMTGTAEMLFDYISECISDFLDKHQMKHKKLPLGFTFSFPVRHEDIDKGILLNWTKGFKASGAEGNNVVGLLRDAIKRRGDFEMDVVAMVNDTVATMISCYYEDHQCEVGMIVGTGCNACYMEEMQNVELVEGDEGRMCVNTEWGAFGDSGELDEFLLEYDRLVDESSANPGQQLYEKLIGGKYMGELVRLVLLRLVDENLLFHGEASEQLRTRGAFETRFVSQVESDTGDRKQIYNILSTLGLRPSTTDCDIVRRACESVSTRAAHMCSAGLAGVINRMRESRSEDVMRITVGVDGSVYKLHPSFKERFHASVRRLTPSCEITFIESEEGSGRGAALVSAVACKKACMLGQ
# Hexokinase-4 (Homo sapiens) + Glucokinase regulatory protein (Homo sapiens), sequence (Q14397 whole entry, looked up): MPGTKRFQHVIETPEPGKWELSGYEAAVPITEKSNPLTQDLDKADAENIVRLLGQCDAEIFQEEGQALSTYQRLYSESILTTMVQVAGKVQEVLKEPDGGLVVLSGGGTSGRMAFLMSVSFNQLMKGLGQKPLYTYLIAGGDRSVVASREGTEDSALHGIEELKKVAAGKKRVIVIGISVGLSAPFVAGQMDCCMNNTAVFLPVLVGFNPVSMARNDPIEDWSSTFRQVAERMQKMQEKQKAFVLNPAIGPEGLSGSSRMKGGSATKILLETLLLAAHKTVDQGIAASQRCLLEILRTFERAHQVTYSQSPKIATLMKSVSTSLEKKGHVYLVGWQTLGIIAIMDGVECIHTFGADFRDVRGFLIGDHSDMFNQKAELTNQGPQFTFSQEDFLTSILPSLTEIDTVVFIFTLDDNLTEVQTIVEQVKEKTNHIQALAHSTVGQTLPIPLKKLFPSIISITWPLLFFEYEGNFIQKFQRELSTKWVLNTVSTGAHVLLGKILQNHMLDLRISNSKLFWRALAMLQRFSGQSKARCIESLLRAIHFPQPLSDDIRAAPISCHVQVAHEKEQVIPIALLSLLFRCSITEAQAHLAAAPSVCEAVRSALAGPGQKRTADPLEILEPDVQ
smiles,measurement,setting,value
O=NN(CCCl)C(=O)NCCCl,outcome,[1],inactive
same,max response,[2],10.6% (inactive) and 5.39% (inactive)
same,max response,[3],-8.57% (inactive)
same,Potency,[4],inactive
O=C1CCc2cc(OCCCCc3nnnn3C3CCCCC3)ccc2N1,outcome,[1],inactive
same,max response,[2],16.8% (inactive) and 6.18% (inactive)
same,"parasite growth, % of DMSO control",[5],90.8%
same,"parasite growth remaining, % of DMSO control (lower = more inhibition)",[6],99.1%
same,"parasite growth, % of control (lower = inhibition)",[7],115%
Cc1cn[nH]c1,outcome,[1],inactive
same,max response,[2],28.3% (inactive) and 8.61% (inactive)
same,"parasite growth, % of DMSO control",[5],5.44%
same,"parasite growth remaining, % of DMSO control (lower = more inhibition)",[6],10%
same,"parasite growth, % of control (lower = inhibition)",[7],6.63%
CNC[C@H](O)c1cccc(O)c1,outcome,[1],inactive
same,max response,[2],-1.17% (inactive) and 7.6% (inactive)
same,max response,[3],-12.3% (inactive)
same,Potency,[4],inactive
same,"parasite growth, % of DMSO control",[5],102%
same,"parasite growth remaining, % of DMSO control (lower = more inhibition)",[6],98.1%
same,"parasite growth, % of control (lower = inhibition)",[7],94.6%
OC(CN1CCC(Cc2ccc(F)cc2)CC1)c1ccc(Cl)cc1 (stereo not given),outcome,[1],inactive
same,Potency,[2],7.43 µM (active)
same,remaining parasite growth % (stronger effect = lower value),[8],1.14% and 5.06%
same,"activity, percent of control",[9],1.06% and 4.92%
same,"parasite growth, % of DMSO control",[5],9.22%
same,"parasite growth remaining, % of DMSO control (lower = more inhibition)",[6],8.62%
Cc1[nH]c(=O)c(C#N)cc1-c1ccncc1,outcome,[1],inactive
same,max response,[2],-5.95% (inactive) and 11% (inactive) and 13.2% (inactive)
same,max response,[3],7.32% (inactive)
same,Potency,[4],inactive
same,"parasite growth, % of DMSO control",[5],15.2%
same,"parasite growth remaining, % of DMSO control (lower = more inhibition)",[6],14.6%
same,"parasite growth, % of control (lower = inhibition)",[7],36.4%
CC(=O)Oc1ccccc1C(=O)O,outcome,[1],inactive
same,max response,[2],-2.57% (inactive) and 13.2% (inactive)
same,max response,[3],-2.25% (inactive) and -4.16% (inactive) and -2.23% (inactive)
same,Potency,[4],inactive
same,"parasite growth, % of DMSO control",[5],93.6%
same,"parasite growth remaining, % of DMSO control (lower = more inhibition)",[6],90.5%
same,"parasite growth, % of control (lower = inhibition)",[7],90.6%
Cc1cccc(-c2[nH]c(C(C)(C)C)nc2-c2ccc3nccnc3c2)n1,outcome,[1],inactive
same,Potency,[2],0.662 µM (active)
same,remaining parasite growth % (stronger effect = lower value),[8],54.8%
same,"activity, percent of control",[9],67.1%
same,"remaining proliferation (% of control), lower = more inhibition",[10],27%
same,"parasite growth, % of DMSO control",[5],23.7%
same,"parasite growth remaining, % of DMSO control (lower = more inhibition)",[6],47.6%
C[C@]12CCC(=O)C=C1CC[C@@H]1[C@@H]2[C@@H](O)C[C@@]2(C)[C@H]1CC[C@]2(O)C(=O)CO,outcome,[1],inactive
same,max response,[2],5.84% (inactive) and 30.7% (inactive)
same,max response,[3],-17.5% (inactive)
same,Potency,[4],inactive
same,remaining parasite growth % (stronger effect = lower value),[8],98.9%
same,"activity, percent of control",[9],92.4%
Cc1oncc1C(=O)Nc1ccc(C(F)(F)F)cc1,outcome,[1],inactive
same,max response,[2],50.5% (inactive) and -6.39% (inactive) and -7.89% (inactive)
same,remaining parasite growth % (stronger effect = lower value),[8],104% and 91.9%
same,"activity, percent of control",[9],94.9% and 88.9%
same,"remaining proliferation (% of control), lower = more inhibition",[10],95% and 87.2%
same,"parasite growth, % of DMSO control",[5],13.7%
same,"parasite growth remaining, % of DMSO control (lower = more inhibition)",[6],102%
same,"parasite growth, % of control (lower = inhibition)",[7],61.2%
NNCCc1ccccc1,outcome,[1],inactive
same,max response,[2],-2.24% (inactive) and 11.6% (inactive)
same,"parasite growth, % of DMSO control",[5],88.8%
same,"parasite growth, % of control (lower = inhibition)",[7],79.6%
Cc1cnc(NC(=O)C2=C(O)c3ccccc3S(=O)(=O)N2C)s1,outcome,[1],inactive
same,max response,[2],4.3% (inactive) and 13.2% (inactive) and 16.1% (inactive)
same,"parasite growth, % of DMSO control",[5],39%
same,"parasite growth remaining, % of DMSO control (lower = more inhibition)",[6],86.7%
same,"parasite growth, % of control (lower = inhibition)",[7],61.9%
NCCCC(N)(C(=O)O)C(F)F (stereo not given),outcome,[1],inactive
same,max response,[2],5.66% (inactive) and 8.03% (inactive)
same,"parasite growth, % of DMSO control",[5],98%
same,"parasite growth remaining, % of DMSO control (lower = more inhibition)",[6],95.9%
NC(=O)c1cnccn1,outcome,[1],inactive
same,max response,[2],-3.29% (inactive) and 14.5% (inactive)
same,max response,[3],4.61% (inactive) and 0.671% (inactive)
same,Potency,[4],inactive
same,"parasite growth, % of DMSO control",[5],97.3%
same,"parasite growth remaining, % of DMSO control (lower = more inhibition)",[6],94.9%
same,"parasite growth, % of control (lower = inhibition)",[7],45.3%
c1ccc([C@H]2CN3CCSC3=N2)cc1,outcome,[1],inactive
same,max response,[2],4.37% (inactive)
same,"parasite growth, % of DMSO control",[5],92.1%
same,"parasite growth remaining, % of DMSO control (lower = more inhibition)",[6],98.3%
same,"parasite growth, % of control (lower = inhibition)",[7],63.1%
C1COC(NC(C2CC2)C2CC2)=N1,outcome,[1],inactive
same,max response,[2],8.63% (inactive) and 12.8% (inactive)
same,"parasite growth, % of DMSO control",[5],72.7%
same,"parasite growth remaining, % of DMSO control (lower = more inhibition)",[6],88.7%
same,"parasite growth, % of control (lower = inhibition)",[7],67.2%
CCn1cc(C(=O)O)c(=O)c2cc(F)c(N3CCNC(C)C3)c(F)c21 (stereo not given),outcome,[1],inactive
same,max response,[2],19.5% (inactive) and 11.6% (inactive) and 13.2% (inactive)
same,"parasite growth, % of DMSO control",[5],49.1%
same,"parasite growth remaining, % of DMSO control (lower = more inhibition)",[6],68.3%
same,"parasite growth, % of control (lower = inhibition)",[7],83.6%
CCOC(=O)C1=C[C@]2(CC)CCCN3CCc4c(n1c1ccccc41)[C@@H]32,outcome,[1],inactive
same,max response,[2],-1.66% (inactive)
same,"parasite growth, % of DMSO control",[5],5.46% and 17.8%
same,"parasite growth remaining, % of DMSO control (lower = more inhibition)",[6],8.67% and 83.7%
same,"parasite growth, % of control (lower = inhibition)",[7],35.2% and 34.2%
NC(N)=NC(=O)c1nc(Cl)c(N)nc1N,outcome,[1],inactive
same,max response,[3],-10.2% (inactive)
same,Potency,[4],inactive
CC(C[N+](C)(C)C)OC(N)=O (stereo not given),outcome,[1],inactive
same,max response,[2],11.1% (inactive)
same,"parasite growth, % of DMSO control",[5],102%
same,"parasite growth remaining, % of DMSO control (lower = more inhibition)",[6],101%
same,"parasite growth, % of control (lower = inhibition)",[7],96.7%
NS(=O)(=O)c1cc2c(cc1Cl)NC=NS2(=O)=O,outcome,[1],inactive
same,max response,[3],-1.12% (inactive)
same,Potency,[4],inactive
same,"parasite growth, % of DMSO control",[5],88.5%
same,"parasite growth, % of control (lower = inhibition)",[7],125%
OC(CCN1CCCCC1)(c1ccccc1)C1CC2C=CC1C2 (stereo not given),outcome,[1],inactive
same,max response,[2],-9.9% (inactive)
same,"parasite growth, % of DMSO control",[5],38.1%
same,"parasite growth remaining, % of DMSO control (lower = more inhibition)",[6],75.2%
Cc1ccccc1C(OCCN(C)C)c1ccccc1 (stereo not given),outcome,[1],inactive
same,max response,[2],21.5% (inactive) and -9.62% (inactive) and 11.5% (inactive)
same,max response,[3],-14.1% (inactive)
same,"parasite growth, % of DMSO control",[5],64.6%
same,"parasite growth remaining, % of DMSO control (lower = more inhibition)",[6],60.2%
O=C1CCC(N2C(=O)c3ccccc3C2=O)C(=O)N1 (stereo not given),outcome,[1],inactive
same,max response,[2],18.1% (inactive) and 27% (inactive)
same,max response,[3],-7.06% (inactive)
same,Potency,[4],inactive
same,"parasite growth, % of DMSO control",[5],93.4%
same,"parasite growth remaining, % of DMSO control (lower = more inhibition)",[6],88.8%
